This is part of a sample that, as a whole, favours compounds with a hit. Of some 83,000 tested, about 20% had one in any assay.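 Activity criterion: percent growth below 10, measured after cells in 96-well plates were exposed to a single compound concentration for 48 hours.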 The source made the active and inactive calls.
Key:
Experiment in all cases: NCI-60 one-dose screen, 48 h (100 = growth as untreated, 0 = no growth, -100 = all killed)
NCI-H23 lung = settings: 10 µM unless noted
NCI-H226 lung = settings: 10 µM unless noted
NCI-H322M lung = settings: 10 µM unless noted
NCI-H460 lung = settings: 10 µM unless noted
HOP-92 NSCLC = settings: 10 µM
NCI-H522 lung = settings: 10 µM
A549/ATCC NSCLC = settings: 10 µM unless noted
786-0 renal = settings: 10 µM unless noted
COLO 205 colon = settings: 10 µM unless noted
DU-145 prostate = settings: 10 µM unless noted
K-562 leukemia = settings: 10 µM unless noted
MDA-MB-231 breast = settings: 10 µM unless noted
RXF 393 renal = settings: 10 µM unless noted
SF-268 CNS = settings: 10 µM unless noted
SF-295 CNS = settings: 10 µM unless noted
SF-539 CNS = settings: 10 µM unless noted
UACC-257 melanoma = settings: 10 µM unless noted
M14 melanoma = settings: 10 µM unless noted
MALME-3M melanoma = settings: 10 µM unless noted

Measured: growth

O=C(/C=C/c1c[nH]c2ccccc12)c1cc2ccccc2o1
inactive: NCI-H23 lung 97.2% | NCI-H226 lung 100% | NCI-H322M lung 99.7% | NCI-H460 lung 107% | HOP-92 NSCLC 83.2% | NCI-H522 lung 79.8% | A549/ATCC NSCLC 89.5% | 786-0 renal 86.6% | COLO 205 colon 130% | DU-145 prostate 95.6% | K-562 leukemia 37.2% | MDA-MB-231 breast 84.6% | RXF 393 renal 114% | SF-268 CNS 80.6% | SF-295 CNS 91% | SF-539 CNS 82.1% | UACC-257 melanoma 98.4% | M14 melanoma 84.2%

O=C(/C=C1\C(=O)N(Cc2ccc([N+](=O)[O-])cc2)c2ccccc21)c1ccc(OCCN2CCCCC2)cc1
active: NCI-H23 lung -10.4% | NCI-H226 lung -41.1% | HOP-92 NSCLC -74.5% | NCI-H522 lung -75% | 786-0 renal -88.1% | COLO 205 colon -49.5% | DU-145 prostate -35.3% | K-562 leukemia -35.2% | MDA-MB-231 breast -60.8% | RXF 393 renal -90.7% | SF-268 CNS -35.4% | SF-539 CNS -84.6% | UACC-257 melanoma -4.94% | M14 melanoma -59.4%
inactive: NCI-H322M lung 49.2% | NCI-H460 lung 39% | A549/ATCC NSCLC 48.2% | SF-295 CNS 49.7%

C[C@H]1C[C@@H](n2cnc3c(N)nccc32)[C@H](O)[C@@H]1O
active: RXF 393 renal 7.03%
inactive: NCI-H23 lung 128% | NCI-H226 lung 105% | NCI-H322M lung 110% | NCI-H460 lung 80.8% | HOP-92 NSCLC 83.3% | A549/ATCC NSCLC 98.6% | 786-0 renal 95.6% | COLO 205 colon 109% | DU-145 prostate 84% | K-562 leukemia 69.6% | MALME-3M melanoma 110% | MDA-MB-231 breast 89.9% | SF-268 CNS 97.9% | SF-295 CNS 96.5% | SF-539 CNS 67.9% | UACC-257 melanoma 89.3%

CCCCn1c(Cc2ccc(OC)cc2)nc2cc(OC)c(OC)cc2c1=O
active: UACC-257 melanoma -56.6%
inactive: NCI-H23 lung 62.1% | NCI-H226 lung 68.1% | NCI-H322M lung 101% | NCI-H460 lung 99.2% | HOP-92 NSCLC 61.9% | NCI-H522 lung 87% | A549/ATCC NSCLC 19.7% | COLO 205 colon 107% | DU-145 prostate 103% | K-562 leukemia 48.6% | MALME-3M melanoma 112% | MDA-MB-231 breast 73.9% | SF-268 CNS 86.1% | SF-539 CNS 103% | M14 melanoma 119%

From PubChem BioAssay (NCI)
